Screening data: PubChem, National Center for Advancing Translational Sciences (NCATS)
Shown are actives, neighbours in structure and some others; about 9.2% of the full set was active somewhere.
FLuc modulator: firefly luciferase modulation, counter-screen for miR-21 project | P08659 | purified FLuc, Km substrates, luminescence inhibition | Potency, µM (titrated, usually from 57.5 µM), for inactives: at the highest dose activity change, negative = inhibition, usual class: inhibitors | hit rate 6.9% among 360,000 | AID 588342;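 also: plate controls were vehicle for no effect and reference inhibitor for full effect; nearly all actives have a fitted effect of over 55% in size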
Target sequence (P08659 whole entry, looked up): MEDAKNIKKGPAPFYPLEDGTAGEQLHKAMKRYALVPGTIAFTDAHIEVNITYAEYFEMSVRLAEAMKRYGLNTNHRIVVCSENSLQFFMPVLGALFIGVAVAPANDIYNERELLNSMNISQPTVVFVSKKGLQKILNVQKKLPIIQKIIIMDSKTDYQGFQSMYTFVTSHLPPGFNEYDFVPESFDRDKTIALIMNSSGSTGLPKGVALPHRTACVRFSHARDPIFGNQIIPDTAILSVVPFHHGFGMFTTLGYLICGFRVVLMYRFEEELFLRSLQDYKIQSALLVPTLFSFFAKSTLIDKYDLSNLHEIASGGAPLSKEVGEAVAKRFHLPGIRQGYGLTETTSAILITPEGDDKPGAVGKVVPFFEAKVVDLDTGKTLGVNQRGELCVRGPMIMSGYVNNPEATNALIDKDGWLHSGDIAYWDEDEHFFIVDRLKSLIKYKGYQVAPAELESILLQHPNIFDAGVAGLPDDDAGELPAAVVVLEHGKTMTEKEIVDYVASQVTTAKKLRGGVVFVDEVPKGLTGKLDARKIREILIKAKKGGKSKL
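Purified P. pyralis luciferase, 10 nM final, with Km-level 10 uM D-luciferin and 10 uM ATP in 50 mM Tris acetate pH 7.5, 10 mM Mg acetate, 0.01% Tween-20, 0.05% BSA; 6-point qHTS titration about 60 µM downward; luminescence read.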
Rab9 promoter act: Rab9 promoter activation. Potency, µM (titrated, usually from 9.22 µM), without a hit: at the highest dose activation, negative = inhibition, hits mostly activators. hit rate 2.8% among 320,000. Huh7 Rab9 promoter-luciferase reporter, luminescence, 24 h; also: % of control where 0% means no effect; nearly all actives have a fitted effect of over 60% in size
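Luminescence from Amplite-detected luciferase (10 minutes, ambient) reports Rab9 promoter activation. Before that, stable Rab9-luciferase Huh7 cells (1500/well, reduced-serum OP-MEM I plus 10% FBS) were exposed to compound for 24 hours at 37C.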
SMN2 splice up: increases expression of the SMN2 splice variant | HEK293 SMN2-luciferase splicing reporter, luminescence, 30-36 h | Potency, µM (top dose mostly 46.1 µM), without a hit: at the highest dose activity change, positive = activation, usual class: activators | hit rate 2.8% among 210,000 | AID 1458; also: % of control where 0% means no effect; nearly all actives have a fitted effect of over 55% in size
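HEK293 cells carry an SMN2 […]–luciferase reporter in which exon 7 inclusion puts luciferase in frame. Cells were plated 10-12 h before compound addition, then incubated 30-36 h at 37C. ONE-Glo luminescence was read; sodium butyrate at 4.5 mM final served as control.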
NPC1 promoter act: NPC1 promoter activation. Huh7 NPC1 promoter luciferase reporter, 24 h. Potency, µM (series often up to 9.22 µM), for inactives: top-dose activation, usual class: activators. hit rate 2.4% among 320,000. AID 485313; also: % of control where 0% means no effect; nearly all actives have a fitted effect of over 60% in size
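In 1536-well qHTS, Huh7 cells harboring an NPC1 promoter–luciferase construct received compound for 24 h; activation was quantified by luminescence following luciferase reagent addition.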
ELG1 DNA repair: blocks ELG1-dependent DNA repair in HEK293T cells; HEK293T ELG1-luciferase reporter, luminescence, 16 h; DNA damage induced by 5-fluorouridine; Potency, µM (highest dose often 46.1 µM), without a hit: top-dose activity change, negative = inhibition, actives largely listed as inhibitors; AID 504467; hit rate 2.3% among 330,000; also: % is scaled to controls: 0 for no effect and ±100 for the full control effect; nearly all actives have a fitted effect of over 55% in size
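5-Fluorouridine DNA damage + compound/DMSO, 2,000 cells/well, 16 h, 37 °C/5% CO2. ONE-Glo, 30 min RT, luminescence. Readout = decrease in reporter signal.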
ELG1 genotox: genotoxicity induction in ELG1-luciferase HEK293T cells | HEK293T ELG1-luciferase reporter, luminescence, 16 h | Potency, µM (top dose mostly 46 µM), inactives show top-dose activity change, positive = activation, most hits filed as activators | hit rate 1.3% among 330,000 | AID 504466; also: % of control where 0% means no effect; nearly all actives have a fitted effect of over 60% in size
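Luminescence read-out: rising ELG1-luciferase signal, reflecting elevated ELG1 protein under genetic stress, flags genotoxic compounds. Cells were treated for 16 hr at 37 °C before ONE-Glo detection.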
Numbers without * were called inactive; ? = inconclusive; . = not tested or not shown; [ ] = another dose, or the depositor's remark. Calls follow the shape of the dose curve; as a rule, active = well fitted curve in the direction sought with a large enough effect; inconclusive = small, poorly fitted or top-dose-only effect, or another doubt; inactive = no such curve, though single readings can be large; an effect the other way counts as inactive or inconclusive. Potency is read from the fitted curve at half-maximal effect.

SMILES | FLuc modulator | Rab9 promoter act | SMN2 splice up | NPC1 promoter act | ELG1 DNA repair | ELG1 genotox
O=C(/C=C/c1ccccc1Cl)NCc1ccccc1 | ? | 29% | 16% | 3% | ? | 14%
COc1ccc(/C=C2\COc3ccccc3C2=O)cc1OC | 13µM* | 0% | -11% | 0% | ? | -14%
COc1ccccc1OCC(=O)Nc1ccc2c(c1)OCCO2 | 17µM* | ? | . | ? | ? | ?
O=C(Cn1ncn2nc(-c3ccccc3)cc2c1=O)NCc1ccccn1 | 11µM* | 11% | . | 1% | 21% | 2%
COc1ccc(/C=C(/NC(=O)c2ccccc2)c2nc3ccccc3[nH]2)cc1OC | -18% | -8% | 8% | 5% | -13% | -4%
CCOC(=O)c1ccc(-c2ccc3[nH]c4ccccc4c(=O)c3c2)cc1F | 0.54µM* | -3% | . | ? | ? | ?
COc1cc(/C=C/C2=NC(=O)C(C)(C)O2)ccc1O | 4% | 4% | 5% | 12% | 26µM* | -3%
Cc1cccc(NC(=O)Cn2c(=O)n(Cc3ccco3)c(=N)c3c4c(sc32)COC(C)(C)C4)c1 | 4% | 0% | 3% | -3% | ? | -6%
Cc1ccc(Nc2nc(-c3ccccc3)nc3ccccc23)cc1 | 0% | . | . | . | . | .
Cc1cc(C)cc(C(=O)OCC(=O)N2CCCC2)c1 | -3% | 6% | . | 4% | ? | 5%
CN(C)c1ccc(-c2nnc(-c3ccc(S(=O)(=O)C(F)F)cc3)o2)cc1 | -1% | 27% | 5% | ? | -13% | -5%
COc1cc(C(=O)Nc2ccc(-c3cc(C(F)(F)F)nn3-c3ccccc3)cc2)cc(OC)c1OC | -2% | . | -25% | . | . | .
CC(=O)N1CCc2c(sc(NC(=O)C3COc4ccccc4O3)c2C(N)=O)C1 (stereo not given) | -18% | 11% | . | 10% | -7% | 20%
COc1ccccc1CCNC(=O)C(=O)NCC1OCCN1S(=O)(=O)c1ccc(OC)c(OC)c1 (stereo not given) | -1% | -5% | . | -4% | 21µM* | -9%
O=C(NC(=S)Nc1ccccc1O)c1ccc(-c2ccc(Cl)cc2)o1 | 4% | -8% | -5% | -2% | -2% | 4%
NC(=O)C1CCN(S(=O)(=O)c2ccc(N3CCCCS3(=O)=O)cc2)CC1 | 0% | . | . | . | . | .
N#C/C(=C\c1cccnc1)c1ccccc1[N+](=O)[O-] | 1% | -4% | . | 5% | -18% | -5%
CC(C(=O)Nc1ccc(O)cc1)c1cccc(C(=O)c2ccccc2)c1 (stereo not given) | -6% | -8% | -30% | -8% | 16µM* | -5%
Cc1nn2c(=O)cc(COC(=O)c3ccc(NC(=O)c4cccs4)cc3)nc2s1 | -3% | . | . | . | . | .
CCOC(=O)c1ccc(N=C2SC(C(=O)Nc3ccccc3)CC(=O)N2C)cc1 (stereo not given) | 5% | . | 6% | . | . | .
CN(C)S(=O)(=O)c1cccc(NC(=S)Nc2cccc3cnccc23)c1 | ? | -14% | . | -5% | 21µM* | -14%
CCn1nc(NC(=O)c2ccccc2)c2cc3cccc(C)c3nc21 | -14% | -2% | . | 2% | 7.3µM* | -10%
COc1ccc(/C=C(/CC(=O)NCc2ccc(Cl)cc2)c2nc3ccccc3s2)cc1 | -18% | -4% | -13% | 4% | 27% | 16%
Cc1ccc(C(=O)Nc2ccc(S(=O)(=O)Nc3onc(C)c3C)cc2)cc1 | 12µM* | . | -3% | . | . | .
CSc1ccc(C2C(C#N)=C(N)N(c3ccccc3)C3=C2C(=O)CCC3)cc1 (stereo not given) | -1%[2.3 µM] | 0% | 26% | -5% | -8% | -1%
SMILES | FLuc modulator | Rab9 promoter act | SMN2 splice up | NPC1 promoter act | ELG1 DNA repair | ELG1 genotox
Cc1ccc(-c2nc3sc4c(c3c(=O)n2N)CCCC4)cc1 | 2.1µM* | 0.63µM* | 11µM* | 1.3µM* | ? | ?
Cc1ccc(C(=O)ON=C2CCN(c3ccc([N+](=O)[O-])cc3)CC2)cc1 | 11µM* | 6% | -6% | 0% | -3% | -1%
CCOc1ccc(/C=C(\C#N)C(=O)Nc2cccnc2)cc1 | 0% | -2% | -2% | 0% | -5% | 1%
Nc1c2c(nc3ccc(Br)cc13)N(c1ccccc1)CC2 | ? | 22% | 16% | 13% | 18% | 11%
O=C(NC1CCCCC1)c1n[nH]c2c1CCCCC2 | 0.38µM* | 0.089µM* | . | ? | ? | ?
CCOC(=O)c1sc2nc(CSc3ccccc3)nc(N3CCC(C(N)=O)CC3)c2c1C | -7% | 0% | -7% | -9% | 18µM* | -8%
CC(C)(C)n1ncc2c(=O)n(Cc3ccc(Cl)c(SC(F)(F)F)c3)cnc21 | -1% | . | . | . | . | .
Cc1ccn2cc(CSc3ccccc3)nc2c1 | 4.8µM* | 1.4µM* | 13µM* | 1.3µM* | ? | 3.7µM*
COc1cc(N)ccc1NC(=O)c1cc2ccccc2o1 | 11µM* | 3.2µM* | . | 4µM* | ? | ?
O=C(NCc1cccnc1)c1cc(-c2cccs2)on1 | ? | ? | 0% | ? | ? | 10%
COc1cccc(NC(=O)CSc2ncnc3c2oc2ccccc23)c1 | -2% | -5% | -17% | -3% | -14% | 9%
CC(=O)Nc1ccc(NC(=O)c2ccc(COc3ccc(C)cc3)o2)cc1 | -3% | ? | . | ? | 20% | 3%
Cc1sc2nc(CSc3ccccc3)nc(N3CCC(C(N)=O)CC3)c2c1C | -11% | -1% | 11% | -3% | ? | -9%
COc1ccc(NC(=O)C(C)N2c3cccc4cccc(c34)S2(=O)=O)cc1OC (stereo not given) | 1% | -16% | -80% | -8% | 7.3µM* | 4%
Cc1nc2c(-c3ccc(F)cc3)c(C)nn2c(C)c1CCC(=O)NCc1cccc(Cl)c1 | 1% | . | -7% | . | . | .
CCOc1ccc(CN(C)C(=O)c2ccc3ccccc3n2)cc1 | 2% | ? | . | 4% | 8% | 1%
Cn1cccc1/C=C1\Cc2ccccc2C1=O | 6.7µM* | ? | ? | -26% | ? | ?
COc1ccc(-c2nc(SCC(=O)Nc3c(F)cccc3F)n[nH]2)cc1 | 12µM* | -3% | . | -1% | 13% | 16%
COC(=O)N1C(C)=Cc2ccccc2C1CC(C)=O (stereo not given) | . | . | 8% | . | . | .
COc1cc(NC(=O)c2nc3ccccc3n(C)c2=O)cc(OC)c1OC | -20% | . | -2% | . | . | .
O=C(Nc1nccs1)c1ccc(CSc2nnnn2-c2ccccc2)cc1 | ? | 5% | -18% | 13% | 23µM* | 0%
